Results published in the supplement of paper PMC4894684.
Counter-ions that a name gives are not always drawn. ± gives the standard deviation of the averaged measurements.

System: Toxoplasma gondii RH (in HFF)
Assay: parasite growth relative to the screen mean (all compounds = 100%); higher = less inhibition of parasite growth
Settings: 5 µM; 72 h; oxygen 21 %
Summary of the method: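 RH β-Gal–GFP Toxoplasma at MOI 1:5 was used to infect confluent human foreskin fibroblasts in 96-well plates within 2 h of pin-transferring compounds to 5 µM final. After 72 h at 21% O2, parasite number was determined by CPRG β-Gal assay against standard curves on the same plate. Growth is relative to the screen mean and averaged over two screens, with all compounds = 100%.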

Row | Compound | parasite growth [%]
1 | N[C@@H](C(=O)O)c1ccc(O)c(C(=O)O)c1 [(R)-3-Carboxy-4-hydroxyphenylglycine] | 148 ± 15
2 | COC(=O)Nc1ccc2[nH]cc(CCNC(C)=O)c2c1 | 81 ± 2.9
3 | Cc1cc(C)c(/C=C2\C(=O)Nc3ccccc32)[nH]1 | 198 ± 12
4 | CCOC(=O)C1=C(N)Oc2ccc(Br)cc2C1C(C#N)C(=O)OCC (stereo not drawn) | 135 ± 2.5
5 | O=[N+]([O-])c1cccc2c[nH]nc12 | 97.2 ± 10
6 | O=C(O)C1CCCN(CCC=C(c2ccccc2)c2ccccc2)C1 (stereo not drawn) | 122 ± 26
7 | CCN(CC)CCOC(=O)C1(c2ccc([N+](=O)[O-])cc2)CCCC1 [Nitrocaramiphen hydrochloride] | 99.3 ± 34
8 | CCC(C)(C)C(=O)O[C@H]1C[C@@H](C)C=C2C=C[C@H](C)[C@H](CC[C@@H]3C[C@@H](O)CC(=O)O3)[C@H]21 [Simvastatin] | 110 ± 18
9 | COc1cccc2c1C(=O)c1c(O)c3c(c(O)c1C2=O)C[C@@](O)(C(C)=O)C[C@@H]3O[C@H]1C[C@H](N)[C@H](O)[C@H](C)O1 [Daunorubicin hydrochloride] | < 0
10 | CNc1cc(OC)c(C(=O)NC2CCN(Cc3ccccc3)C2C)cc1Cl (stereo not drawn) [Nemonapride] | 95.4 ± 2.2
11 | CC(C)NCC(O)COc1ccc(COCCOC(C)C)cc1 (racemic) [(±)-Bisoprolol hemifumarate] | 77.7 ± 0.94
12 | C[S+]([O-])c1ccc(-c2nc(-c3ccc(F)cc3)c(-c3ccncc3)[nH]2)cc1 (stereo not drawn) | 8.46 ± 12
13 | Cc1oncc1C(=O)Nc1ccc(C(F)(F)F)cc1 [Leflunomide] | 106 ± 61
14 | O=C(NCCCN1CCCCCC1)C(c1ccccc1)C1CCCCC1 (stereo not drawn) | 83 ± 2.4
15 | CC1=C(/C=C/C(C)=C/C=C/C(C)=C/C(=O)Nc2ccc(O)cc2)C(C)(C)CCC1 [Fenretinide] | 38 ± 8.6
16 | S=C(S)N1CCCC1 [Pyrrolidinedithiocarbamate ammonium] | < 0
17 | CC(Cc1ccccc1)(NC(=O)CN)c1ccccc1 (stereo not drawn) [Remacemide hydrochloride] | 129 ± 5.9
18 | Cc1c(NC(=O)N2CCOCC2)ccc2c1c1ccccc1n2C(C)C | 144 ± 4.9
19 | CCN(CC)c1ccc(/C=N/NC(=O)c2ccc(O)cc2)cc1 | 115 ± 28

Row | Compound | parasite growth [%]
20 | C/C=C1\C(=O)C[C@H]2[C@@H]3CCC4=CC(=O)CC[C@]4(C)[C@H]3CC[C@]12C [Guggulsterone] | 90.6 ± 26
21 | Cc1ccc2c(=O)c3ccccc3n(CCCN)c2c1C | < 0
22 | CC[C@H](NC(=O)c1c(C)c(-c2ccccc2)nc2ccccc12)c1ccccc1 | 98.6 ± 3.1
23 | Cc1ccc([N+](=O)[O-])cc1S(=O)(=O)N(C)C | 74.2 ± 14
24 | O=C(OCCN1CCOCC1)C1(c2ccccc2)CCCCC1 [PRE-084 hydrochloride] | 99.6 ± 19
25 | CCC1=C(C)CN(C(=O)NCCc2ccc(S(=O)(=O)NC(=O)N[C@H]3CC[C@H](C)CC3)cc2)C1=O [Glimepiride] | 149 ± 43
26 | O=C(O)C1(C(=O)O)CCC1.[NH2-].[NH2-].[Pt+2] [Carboplatin] | 136 ± 19
27 | COc1cc2c(CCNC(C)=O)c[nH]c2cc1Cl [6-Chloromelatonin] | 131 ± 24
28 | NC(=O)c1cccc(N)c1 [3-Aminobenzamide] | 129 ± 30
29 | COc1ccc([C@H]2CNC(=O)C2)cc1OC1CCCC1 [(S)-(+)-Rolipram] | 116 ± 30
30 | CCOC(=O)c1ncn2c1CN(C)C(=O)c1cc(F)ccc1-2 [Flumazenil] | 84.5 ± 15
31 | Cc1ccc(CC2(O)CCN(CCOc3ccc(O)cc3)CC2)cc1 | 111 ± 35
32 | CN1Cc2c(C(=O)OC(C)(C)C)ncn2-c2ccsc2C1=O | 55.6 ± 4.8
33 | N#C/C(=C\c1ccc(O)c(O)c1)C(=O)NCCCc1ccccc1 | 154 ± 16
34 | CC1(c2ccccc2)OC(C(=O)O)=CC1=O (stereo not drawn) [Acifran] | 114 ± 2.4
35 | COc1ccc2c(c1OC)C(=O)O[C@@H]2[C@H]1c2c(cc3c(c2OC)OCO3)CCN1C [Noscapine hydrochloride] | 129 ± 27
36 | Cc1cc(C(C)(C)C)c(O)c(C)c1CC1=NCCN1 [Oxymetazoline hydrochloride] | 196 ± 16
37 | CC(C)(C)[N+]([O-])=Cc1ccc(S(=O)(=O)O)cc1S(=O)(=O)O | 86.3 ± 26
38 | CCCOc1ccc(Br)cc1-c1cc(-c2ccc(Cl)cc2)[nH]c1-c1ccncc1 | 37 ± 9
